Measured values published in PubChem BioAssay AID651780 (The Scripps Research Institute Molecular Screening Center, 2012).
The whole screen tested about 2,400 compounds, of which about 1,800 (75%) were called active. Rule as the data show it: active = inhibition above about 22%; inactive = the rest. The set was probably picked from earlier hits. These entries were drawn from the full list.

Assay: calcium response inhibition in counter-screen line – cell-based, fluorescence, counter-screen for hTAAR1 antagonist project (AID 651780);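 also: CHO-Ga16 host cells stimulated with ATP at an EC80 level; 0% = agonist EC80 plus vehicle and 100% = vehicle without agonist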
Conditions: counterscreen cell line, antagonist mode, at 3 µM, hits give high values

| SMILES | inhibition |
| --- | --- |
| COC(=O)C1=C(c2ccccc2OCc2ccccc2)C[C@@H]2CC[C@H]1N2C(=O)NCc1ccc(OC)cc1 | 22.2% (active) |
| COC(=O)C1=C(c2ccc(F)cc2OCc2ccccc2)C[C@@H]2CC[C@H]1N2C(=O)NCc1ccc(OC)c(OC)c1 | 24.8% (active) |
| O=C1C2(Cl)C3(Cl)C4(Cl)C(Cl)(Cl)C5(Cl)C3(Cl)C1(Cl)C5(Cl)C24Cl (stereo not drawn) | 24.9% (active) |
